About 79,000 compounds went through this panel and 15% of them were active in at least one assay; those are over-represented in the sample as a whole. Activity calls are given as the source filed them. No stated cut-off is given here; in the data, active means growth inhibition above about 70%; inactive means the rest.
Tests used:
[1] = NCI Yeast Anticancer Drug Screen. Data for the rad50 strain (AID 155);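 further: 0% = growth of vehicle-only cultures of the same strain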; conditions: S. cerevisiae rad50 strain growth inhibition, active compounds read high
How it was run: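 Relative growth inhibition (compound vs vehicle) was measured in yeast with a defined repair-gene alteration.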

[2] = NCI Yeast Anticancer Drug Screen. Data for the mec2-1 strain (AID 157); conditions: S. cerevisiae mec2-1 strain, active compounds read high
How it was run: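 Mutant yeast (mec2-1) grown with compound; growth inhibition relative to vehicle control reported.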

[3] = NCI Yeast Anticancer Drug Screen. Data for the sgs1 mgt1 strain (AID 161);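 further: 0% = growth of cultures given vehicle only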; conditions: S. cerevisiae sgs1 mgt1 strain, active compounds read high
How it was run: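 Growth of a repair-deficient yeast mutant was monitored after compound treatment and expressed as inhibition relative to vehicle-treated cultures.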

[4] = NCI Yeast Anticancer Drug Screen. Data for the cln2 rad14 strain (AID 165);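 further: 0% = growth equal to vehicle treated cultures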; conditions: S. cerevisiae cln2 rad14 strain, active compounds read high
How it was run: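 Readout is yeast growth inhibition versus vehicle-treated controls, using a strain with cln2 and rad14 alterations exposed to compound.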

[5] = NCI Yeast Anticancer Drug Screen. Data for the bub3 strain (AID 167); conditions: S. cerevisiae bub3 mutant strain, active compounds read high
How it was run: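 Screening used yeast with an engineered genetic alteration affecting cell cycle control. Compound-exposed cultures were compared with vehicle cultures, and reduced growth was taken as inhibition.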

[6] = NCI Yeast Anticancer Drug Screen. Data for the mlh1 rad18 strain (AID 175); conditions: S. cerevisiae mlh1 rad18 strain growth inhibition, active compounds read high
How it was run: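 Genetically defined yeast (DNA repair-deficient) exposed to compounds; growth inhibition determined relative to vehicle.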

[7] = at 5.0 µM (retest, dose inferred, filed as 0.5)
[8] = at 50.0 µM (retest, dose inferred, filed as 5.0)

Measured: growth inhibition

CCOC(=O)/C(Cl)=C(\C)Nc1nc2c(ccc3ccccc32)s1
inactive: [1]; [7] 22% | [1]; [8] 20% | [1]; at 50.0 µM 8.8% | [2]; [7] 1% | [2]; [8] 66% | [2]; at 50.0 µM 26.6% | [3]; [7] -8% | [3]; [8] 31% | [3]; at 50.0 µM -0.75% | [4]; [7] 15% | [5]; [7] -4% | [6]; [7] 0% | [6]; [8] 21% | [6]; at 50.0 µM 0.6%
active: [4]; [8] 71% | [4]; at 50.0 µM 97.3% | [5]; [8] 94% | [5]; at 50.0 µM 94.9%

C1=Nc2ccccc2C=Nc2ccccc2C=Nc2ccccc2C=Nc2ccccc21.[Cl-].[Pt+2]
active: [1]; [8] 93% | [1]; at 50.0 µM 85% | [2]; [7] 80% | [2]; [8] 97% | [2]; at 50.0 µM 82.2% | [3]; [8] 89% | [3]; at 50.0 µM 76.8% | [5]; [7] 75% | [5]; [8] 87% | [5]; at 50.0 µM 74.7% | [6]; [8] 97% | [6]; at 50.0 µM 81.4%
inactive: [1]; [7] 55% | [3]; [7] 36% | [4]; [7] 25% | [4]; [8] 69% | [4]; at 50.0 µM 60% | [6]; [7] 63%

O=C(O)CSc1nnc2c3ccccc3c3ccccc3c2n1
inactive: [1]; [7] -14% | [1]; at 50.0 µM 48% | [2]; [7] 6% | [2]; [8] 46% | [2]; at 50.0 µM 30.1% | [3]; [7] -2% | [3]; [8] 55% | [3]; at 50.0 µM 7.8% | [4]; [7] -33% | [4]; [8] 65% | [4]; at 50.0 µM 47.7% | [5]; [7] 17% | [5]; [8] 53% | [5]; at 50.0 µM 54.9% | [6]; [7] 9% | [6]; at 50.0 µM 47.1%
active: [1]; [8] 70% | [6]; [8] 71%

CNC(=O)NN(C)C=O
inactive: [1]; [7] 0% | [1]; [8] 2% | [1]; at 50.0 µM -12.1% | [2]; [7] 4% | [2]; [8] 2% | [2]; at 50.0 µM 45.5% | [3]; [7] 2% | [3]; [8] 1% | [3]; at 50.0 µM -7.95% | [4]; [7] -2% | [4]; [8] -4% | [4]; at 50.0 µM 12.1% | [5]; [7] -2% | [5]; [8] -5% | [5]; at 50.0 µM -4.35% | [6]; [7] -4% | [6]; [8] -3% | [6]; at 50.0 µM -4.55%

c1ccc2c(c1)[nH]c1c[n+]3c(c[n+]12)[nH]c1ccccc13
active: [1]; at 50.0 µM 71.6% | [6]; [8] 84% | [6]; at 50.0 µM 80%
inactive: [1]; [7] 7% | [1]; [8] 53% | [2]; [7] 8% | [2]; [8] 47% | [2]; at 50.0 µM 5.45% | [3]; [7] 10% | [3]; [8] 67% | [3]; at 50.0 µM 58.9% | [4]; [7] -7% | [4]; [8] 29% | [4]; at 50.0 µM 45.2% | [5]; [7] -8% | [5]; [8] 50% | [5]; at 50.0 µM 6% | [6]; [7] 4%

c1ccc([P+](CCCCCC[P+](c2ccccc2)(c2ccccc2)c2ccccc2)(c2ccccc2)c2ccccc2)cc1
active: [1]; [8] 85% | [1]; at 50.0 µM 81.7% | [2]; [8] 94% | [2]; at 50.0 µM 84.8% | [3]; [8] 97% | [3]; at 50.0 µM 83.3% | [4]; at 50.0 µM 78.2% | [5]; [8] 77% | [5]; at 50.0 µM 86.6% | [6]; [8] 94% | [6]; at 50.0 µM 81.7%
inactive: [1]; [7] 61% | [2]; [7] 46% | [3]; [7] 38% | [4]; [7] 36% | [4]; [8] 68% | [5]; [7] 43% | [6]; [7] 52%

Nc1nc(=O)n(C2OC(CO)C(O)C2O)cc1[N+](=O)[O-] (stereo not given)
inactive: [1]; [7] -10% | [1]; [8] -9% | [1]; at 50.0 µM -5.75% | [2]; [7] -6% | [2]; [8] -15% | [2]; at 50.0 µM 18.9% | [3]; [7] -2% | [3]; [8] -5% | [3]; at 50.0 µM 4.45% | [4]; [7] -40% | [4]; [8] -13% | [4]; at 50.0 µM -10.2% | [5]; [7] -7% | [5]; [8] 1% | [5]; at 50.0 µM -12.7% | [6]; [7] 1% | [6]; [8] -5% | [6]; at 50.0 µM 17.9%

COC(=O)C(=O)C(=O)C1CCCC(c2ccccc2)C1=O (stereo not given)
inactive: [1]; [7] 1% | [2]; [7] 0% | [3]; [7] 1% | [3]; [8] 53% | [4]; [7] 2% | [5]; [7] -11% | [6]; [7] -10%
active: [1]; [8] 96% | [1]; at 50.0 µM 96.3% | [2]; [8] 97% | [2]; at 50.0 µM 98% | [3]; at 50.0 µM 71.6% | [4]; [8] 98% | [4]; at 50.0 µM 94.8% | [5]; [8] 98% | [5]; at 50.0 µM 97.8% | [6]; [8] 97% | [6]; at 50.0 µM 96.4%

N#CC(Cl)CS(=O)(=O)c1ccccc1 (stereo not given)
active: [1]; [7] 81% | [1]; [8] 100% | [1]; at 50.0 µM 99.5% | [2]; [7] 96% | [2]; [8] 100% | [2]; at 50.0 µM 99.5% | [3]; [8] 99% | [3]; at 50.0 µM 99.5% | [4]; [8] 99% | [4]; at 50.0 µM 99.2% | [5]; [7] 95% | [5]; [8] 100% | [5]; at 50.0 µM 95.2% | [6]; [7] 88% | [6]; [8] 100% | [6]; at 50.0 µM 99.5%
inactive: [3]; [7] 31% | [4]; [7] 49%

N#CS/C(Cl)=C(/C(Cl)=C(Cl)Cl)[N+](=O)[O-]
active: [1]; [8] 99% | [1]; at 50.0 µM 84.8% | [2]; [8] 99% | [2]; at 50.0 µM 70.7% | [3]; [8] 98% | [3]; at 50.0 µM 87.4% | [4]; [8] 98% | [5]; [8] 99% | [5]; at 50.0 µM 85.7% | [6]; [8] 99% | [6]; at 50.0 µM 81.2%
inactive: [1]; [7] 5% | [2]; [7] 18% | [3]; [7] -3% | [4]; [7] -5% | [4]; at 50.0 µM 48.6% | [5]; [7] -21% | [6]; [7] -15%
